This note sets out measurements from PubChem BioAssay (NCATS).

Inconclusive results are not listed. A number with no mark means an inactive call. Activity calls are given as the source filed them. Calls come from the whole dose curve; as a rule, active = well fitted cell-killing curve with a large enough effect; inconclusive = small, poorly fitted or top-dose-only effect, or effect the other way; inactive = no such curve, though single readings can be large or run the other way.
Potency is the fitted concentration of half-maximal effect.

One assay can be described thus: Quantitative High-Throughput drug screen in 47 multiple myeloma cell lines against the NCATS MIPE library collection: OCIMY5_PLB cell viability assay (AID 1918988).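 For viability, % of control: 100% = DMSO-treated wells and 0% = wells with media alone.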 Note: nearly all actives have a fitted effect of over 65% in size. The following applies: OCI-MY5 myeloma viability, ATP luminescence, 48 h; series mostly up to 45.8 µM; viability, % of control: at the top concentration. The method, boiled down:
(§1)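 500 cells/well per myeloma line exposed to pinned MIPE 4.0 compounds for 48 h at 37 °C, 5% CO2. Viability read as ATP by CellTiter-Glo luminescence, normalised to DMSO-only (100%) and media-only (0%) wells.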
On to `Cn1c(CNc2ccc(C(=N)N)cc2)nc2cc(C(=O)N(CCC(=O)O)c3ccccn3)ccc21`, for which the “viability, % of control” value was 170% [at 23.2 µM].
Take `CC[C@@H]1C(=O)N(C)c2cnc(Nc3ccc(C(=O)NC4CCC(N5CCN(CC6CC6)CC5)CC4)cc3OC)nc2N1C(C)C` (stereo partly specified): the Potency is 0.0743 µM (active).
Consider `CN(C)CC=CC(=O)Nc1cc2c(Nc3ccc(F)c(Cl)c3)ncnc2cc1O[C@H]1CCOC1`, for which the Potency was 3.32 µM (active).
Turning to `CC1(C)O[C@@H]2C[C@@H]3[C@H]4C[C@@H](F)C5=CC(=O)C=C[C@]5(C)[C@@]4(F)[C@@H](O)C[C@]3(C)[C@]2(C(=O)CO)O1`, the Potency is 0.0166 µM (active).
On to `Cc1[nH]c2ccccc2c1CCNCc1ccc(C=CC(=O)NO)cc1`, for which the Potency is 0.0418 µM (active).
The same measure, in the same setting: the value for `NC(=O)c1c(OCc2c(F)cc(Br)cc2F)nsc1NC(=O)NCCCCN1CCCC1` was 23.5 µM (active).
As for `Nc1ccn([C@@H]2O[C@H](CO)[C@H](O)C2(F)F)c(=O)n1`, the Potency is 5.9 µM (active).
Still for that read-out and setting: to `Cn1cc(-c2ccncc2)c(-c2ccc(OCc3ccc4ccccc4n3)cc2)n1` belongs 16.6 µM (active); to `Cc1nc2cnc3ccc(C#Cc4cccnc4)cc3c2n1-c1ccc(C(C)(C)C#N)cc1`, 6.62 µM (active).
Turning to `COc1cc(OC2CCN(C)CC2)ccc1Nc1ncc2c(n1)n(C1CCCC1)c(=O)n2C`, the Potency is 9.35 µM (active).
On to `COc1cc2c(Nc3ccc(NC(=O)c4ccccc4)cc3)ncnc2cc1OCCCN1CCOCC1`, for which the Potency is 18.7 µM (active).
Regarding `COc1ccc(F)c(F)c1C(=O)c1cnc(NC2CCN(S(C)(=O)=O)CC2)nc1N`, the Potency is 1.32 µM (active).
On to `CC(C)(C)NC(=O)[C@H]1CN(Cc2cccnc2)CCN1C[C@@H](O)C[C@@H](Cc1ccccc1)C(=O)N[C@H]1c2ccccc2C[C@H]1O`, for which the Potency is 26.4 µM (active).
As to `Cc1cn2c(-c3cn[nH]c3)cnc2c(Nc2ccc(C(=O)N3CCNCC3)cc2F)n1`, the Potency is 20.9 µM (active).
On to `Cc1cc(Nc2cc(CN3CCOCC3)c3nc(C)c(Cc4ccc(Cl)cc4F)n3n2)n[nH]1`, for which the Potency was 3.32 µM (active).
On the same count and under the same terms, the value for `Cc1coc2c1C(=O)C(=O)c1c-2ccc2c1CCCC2(C)C` was 14.8 µM (active); that for `C[C@@H](Oc1cc(-n2cnc3ccc(CN4CCN(C)CC4)cc32)sc1C(N)=O)c1ccccc1C(F)(F)F` was 0.0469 µM (active).
Consider `CC(C)=CCCC(C)=CCCC(C)=CCSc1ccccc1C(=O)O`, for which the Potency is 1.48 µM (active).
On to `COC(=O)Nc1ccc(-c2nc(N3CCOCC3)c3cnn(C4CCN(Cc5cccnc5)CC4)c3n2)cc1`, for which the Potency is 20.9 µM (active).
Turning to `COc1cc2c(NC3CCN(C(C)C)CC3)nc(C3CCCCC3)nc2cc1OCCCN1CCCC1`, the Potency was 6.62 µM (active).
Same read-out and setting: the value for `COCCOc1ccc2c(c1)ncn2-c1ccc2cccc(N3CCC(N)CC3)c2n1` was 0.235 µM (active); that for `Cn1cncc1[C@@](N)(c1ccc(Cl)cc1)c1ccc2c(c1)c(-c1cccc(Cl)c1)cc(=O)n2C` was 7.43 µM (active).
Consider `CCc1c2c(nc3ccc(O)cc13)-c1cc3c(c(=O)n1C2)COC(=O)[C@]3(O)CC`, for which the Potency was 1.18 µM (active).
For the compound `O=C(Nc1ncc(-c2cc(C(F)F)nn2-c2c(Cl)cccc2Cl)s1)C1CC1`, the Potency is 0.296 µM (active).
In the case of `O=C(O)C1(Cc2cccc(Nc3nccs3)n2)CCC(Oc2cccc(Cl)c2F)CC1` (stereo unspecified), the Potency was 0.662 µM (active).
Take `c1ccc2c(CCNc3ccc(Nc4ccncc4)cc3)c[nH]c2c1`: the Potency is 20.9 µM (active).

A further assay can be described thus: Quantitative High-Throughput drug screen in 47 multiple myeloma cell lines against the NCATS MIPE library collection: OPM1_PLB cell viability assay (AID 1918989). Note: nearly all actives have a fitted effect of over 40% in size. The following applies: CellTiter-Glo, 48 h; series mostly up to 45.8 µM; viability (% of control): at the top concentration. In short, it runs like this: as §1
For `O=C(NCCS(=O)(=O)c1ccc(C(F)(F)F)cn1)c1ccc(Cl)cc1`, the “viability (% of control)” value was 151%.
On the same count and under the same terms, the value for `Cn1c(CNc2ccc(C(=N)N)cc2)nc2cc(C(=O)N(CCC(=O)O)c3ccccn3)ccc21` was 129% [at 23.2 µM].
In the case of `CC[C@@H]1C(=O)N(C)c2cnc(Nc3ccc(C(=O)NC4CCC(N5CCN(CC6CC6)CC5)CC4)cc3OC)nc2N1C(C)C` (stereo partly specified), the Potency is 0.166 µM (active).
Same read-out and setting: to `CC1(C)O[C@@H]2C[C@@H]3[C@H]4C[C@@H](F)C5=CC(=O)C=C[C@]5(C)[C@@]4(F)[C@@H](O)C[C@]3(C)[C@]2(C(=O)CO)O1` belongs 0.0187 µM (active).
As for `Cc1[nH]c2ccccc2c1CCNCc1ccc(C=CC(=O)NO)cc1`, the Potency was 0.0264 µM (active).
For the compound `NC(=O)c1c(OCc2c(F)cc(Br)cc2F)nsc1NC(=O)NCCCCN1CCCC1`, the Potency was 13.2 µM (active).
In the case of `C[C@]1(CO)CN(c2cc(C(=O)Nc3ccc4c(c3)-c3c(c(C(N)=O)nn3-c3ccc(F)cc3)CC4)c(Cl)cn2)C[C@@]1(C)CO`, the Potency is 3.72 µM (active).
For the compound `Cn1cc(-c2ccncc2)c(-c2ccc(OCc3ccc4ccccc4n3)cc2)n1`, the Potency is 10.5 µM (active).
The same measure, in the same setting: to `Cc1nc2cnc3ccc(C#Cc4cccnc4)cc3c2n1-c1ccc(C(C)(C)C#N)cc1` belongs 0.0526 µM (active).
As to `COc1cc2c(Nc3ccc(NC(=O)c4ccccc4)cc3)ncnc2cc1OCCCN1CCOCC1`, the Potency was 20.9 µM (active).
`O=c1[nH]nc(Sc2ncc([N+](=O)[O-])s2)n1-c1ccc2c(c1)OCCO2`: the Potency is 2.09 µM (active).
For the compound `COc1ccc(F)c(F)c1C(=O)c1cnc(NC2CCN(S(C)(=O)=O)CC2)nc1N`, the Potency was 1.87 µM (active).
With `O=C(Cc1ccc(-c2ccc(OCCN3CCOCC3)cc2)cn1)NCc1ccccc1`, the Potency is 0.0296 µM (active).
Still for that read-out and setting: to `Cc1cc(Nc2cc(CN3CCOCC3)c3nc(C)c(Cc4ccc(Cl)cc4F)n3n2)n[nH]1` belongs 16.6 µM (active); to `Cc1coc2c1C(=O)C(=O)c1c-2ccc2c1CCCC2(C)C`, 20.9 µM (active); to `CC(C)=CCCC(C)=CCCC(C)=CCSc1ccccc1C(=O)O`, 14.8 µM (active).
Turning to `COC(=O)Nc1ccc(-c2nc(N3CCOCC3)c3cnn(C4CCN(Cc5cccnc5)CC4)c3n2)cc1`, the Potency was 0.0833 µM (active).
The same measure, in the same setting: to `COCCOc1ccc2c(c1)ncn2-c1ccc2cccc(N3CCC(N)CC3)c2n1` belongs 0.0935 µM (active); to `Cn1cncc1[C@@](N)(c1ccc(Cl)cc1)c1ccc2c(c1)c(-c1cccc(Cl)c1)cc(=O)n2C`, 16.6 µM (active); to `CCc1c2c(nc3ccc(O)cc13)-c1cc3c(c(=O)n1C2)COC(=O)[C@]3(O)CC`, 0.935 µM (active).
As to `O=C(Nc1ncc(-c2cc(C(F)F)nn2-c2c(Cl)cccc2Cl)s1)C1CC1`, the Potency is 0.418 µM (active).
In the case of `O=C(O)C1(Cc2cccc(Nc3nccs3)n2)CCC(Oc2cccc(Cl)c2F)CC1` (stereo unspecified), the Potency is 0.332 µM (active).
The same measure, in the same setting: the value for `CN1CCN(Cc2ccc(NC(=O)Nc3ccc(Oc4cc(NC(=O)C5CC5)ncn4)cc3)cc2C(F)(F)F)CC1` was 0.166 µM (active).
Consider `COc1cccc(-c2ccc(NC(=O)C3=C(C(=O)O)CCC3)c(F)c2)c1`, for which the Potency was 6.62 µM (active).
For the compound `c1ccc2c(CCNc3ccc(Nc4ccncc4)cc3)c[nH]c2c1`, the Potency is 18.7 µM (active).
